Our source for the growth values is PubChem BioAssay (NCI).

This is part of a sample that, as a whole, favours compounds with a hit. Of some 83,000 tested, about 20% had one in any assay.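 The test compound was applied at a single concentration to cells in 96-well plates for 48 hours, and percent growth was recorded.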 A number with no mark means an inactive call. Calls of active or inactive are those of the source. The calls were made as follows: active = growth percent below 10; inactive = the rest.

Test systems include HCT-15 colon; HT29 colon; SNB-75 CNS; SNB-19 CNS; U251 CNS; PC-3 prostate; SK-MEL-5 melanoma; UACC-62 melanoma; LOX IMVI melanoma; SK-MEL-28 melanoma; SK-MEL-2 melanoma; EKVX NSCLC; SN12C renal; UO-31 renal; TK-10 renal; ACHN renal; CAKI-1 renal; A498 renal; CCRF-CEM leukemia; MOLT-4 leukemia.
Common to all, as to assay: NCI-60 one-dose screen, 48 h (100 = growth as untreated, 0 = no growth, -100 = all killed)
What all share (settings): 10 µM unless noted

On to `S=c1ssnc1-c1cccs1`, for which the growth is 99% in the experiment with HCT-15 colon; 105% with HT29 colon; 97.1% in the experiment on SNB-75 CNS; 96.8% with SNB-19 CNS; 100% with U251 CNS; 94.3% in the experiment on PC-3 prostate. The growth with SK-MEL-5 melanoma was 57.3%; in the experiment on UACC-62 melanoma, 90.7%; in the experiment with LOX IMVI melanoma, 92.3%; in the experiment with SK-MEL-28 melanoma it was 112%; in the experiment on SK-MEL-2 melanoma, 103%; with EKVX NSCLC it was 104%. Also, the growth is 106% with SN12C renal; 99.9% with UO-31 renal; 99.5% in the experiment on TK-10 renal; 107% with ACHN renal; 92.1% with CAKI-1 renal; 23.4% with A498 renal. Besides, the growth with CCRF-CEM leukemia was 97.5%; in the experiment on MOLT-4 leukemia, 84.9%.

Turning to `O=C(O)c1cccc(N/C=C/C(=O)c2cc3cc(Br)ccc3oc2=O)c1`, the growth is 93.2% with HCT-15 colon; 108% in the experiment on HT29 colon; 83.7% in the experiment with SNB-75 CNS; 94% in the experiment with SNB-19 CNS; 96.9% in the experiment with U251 CNS; 93.8% with PC-3 prostate. In addition, the growth was 97.7% in the experiment with SK-MEL-5 melanoma; 94.2% in the experiment on UACC-62 melanoma; 97.9% with LOX IMVI melanoma; 104% in the experiment with SK-MEL-28 melanoma; 119% in the experiment on SK-MEL-2 melanoma; 102% with EKVX NSCLC. In addition, the growth in the experiment on SN12C renal is 94.1%; with UO-31 renal it was 74.9%; in the experiment on TK-10 renal, 119%; with ACHN renal it was 102%; in the experiment with CAKI-1 renal, 86.3%; in the experiment with A498 renal, 92.5%. Moreover, the growth in the experiment with CCRF-CEM leukemia was 101%; in the experiment with MOLT-4 leukemia it was 113%.

On to `COc1cc(C#Cc2ccc(=O)oc2C#Cc2ccccc2)cc(OC)c1OC`, for which the growth in the experiment with HCT-15 colon is 61.4%; in the experiment with HT29 colon, 43.4%; in the experiment with SNB-75 CNS, 77.1%; with SNB-19 CNS, 92.9%; with U251 CNS, 83.8%; in the experiment on PC-3 prostate, 86.2%. For the same compound, the growth was 56.7% in the experiment on SK-MEL-5 melanoma; 80.3% in the experiment with UACC-62 melanoma; -61% (active) in the experiment on LOX IMVI melanoma; 23.1% in the experiment with SK-MEL-28 melanoma; 104% in the experiment on SK-MEL-2 melanoma; 115% in the experiment on EKVX NSCLC. Also, the growth with SN12C renal was 16%; in the experiment on UO-31 renal, 76.6%; with TK-10 renal it was 134%; in the experiment with ACHN renal it was 89.3%; with CAKI-1 renal, 96.3%; with A498 renal, 119%. Moreover, the growth in the experiment with CCRF-CEM leukemia was 3.76% (active); in the experiment with MOLT-4 leukemia it was 33.4%.

Take `C#CCn1cnc2c(Nc3cccc(NC(=O)CCl)c3)ncnc21`: the growth with HCT-15 colon is 23.4%; in the experiment on HT29 colon, 26.9%; in the experiment with SNB-75 CNS it was 33.2%; in the experiment with SNB-19 CNS it was 58.7%; with U251 CNS, 19.1%; with PC-3 prostate, 28.6%. Further, the growth in the experiment with SK-MEL-5 melanoma is 31.4%; in the experiment with UACC-62 melanoma, 19.7%; with LOX IMVI melanoma, 24%; in the experiment on SK-MEL-28 melanoma, 39.5%; in the experiment on SK-MEL-2 melanoma it was 46%; in the experiment on EKVX NSCLC, 45.3%. Further, the growth was 31.2% in the experiment on SN12C renal; 46.7% in the experiment on UO-31 renal; 76.9% with TK-10 renal; 23.4% in the experiment with ACHN renal; 29.9% in the experiment on CAKI-1 renal; 78.7% in the experiment on A498 renal. The growth is 4.81% (active) with CCRF-CEM leukemia and 4.44% (active) with MOLT-4 leukemia.

As to `Cc1ccc2[nH]c(=O)c3c(c2c1)OC(N)=C(C#N)C31C(=O)c2cccc3cccc1c23` (stereo not given), the growth in the experiment on HCT-15 colon was 105%; in the experiment with HT29 colon, 95.6%; in the experiment on SNB-75 CNS, 84.4%; in the experiment with SNB-19 CNS, 97.1%; with U251 CNS, 95.2%; in the experiment on PC-3 prostate it was 89.3%. The growth in the experiment with SK-MEL-5 melanoma is 94.3%; in the experiment on UACC-62 melanoma, 88.9%; in the experiment with LOX IMVI melanoma it was 93.5%; in the experiment on SK-MEL-28 melanoma, 98.7%; in the experiment on SK-MEL-2 melanoma it was 110%; in the experiment on EKVX NSCLC it was 102%. The growth was 97.8% in the experiment with SN12C renal; 77.7% in the experiment with UO-31 renal; 123% in the experiment on TK-10 renal; 95.5% in the experiment on ACHN renal; 90.9% with CAKI-1 renal; 107% in the experiment with A498 renal. Moreover, the growth in the experiment on CCRF-CEM leukemia was 95.3%; with MOLT-4 leukemia, 88.1%.

Regarding `CCCNc1nc2ccccc2c2c(=O)c3cccc(Cl)c3sc12`, the growth is 89.7% in the experiment on HCT-15 colon; 81.8% with HT29 colon; 82.3% with SNB-75 CNS; 110% in the experiment on SNB-19 CNS; 97.9% with U251 CNS; 88.5% in the experiment on PC-3 prostate. The growth was 97.6% with SK-MEL-5 melanoma; 84.3% with UACC-62 melanoma; 90.2% with LOX IMVI melanoma; 115% with SK-MEL-28 melanoma; 102% with SK-MEL-2 melanoma; 85.1% in the experiment on EKVX NSCLC. Also, the growth in the experiment on SN12C renal is 105%; in the experiment with UO-31 renal it was 66.9%; in the experiment with TK-10 renal, 129%; in the experiment with ACHN renal, 92.7%; with CAKI-1 renal it was 71.7%; in the experiment with A498 renal, 124%. Also, the growth with CCRF-CEM leukemia is 92.2%; in the experiment with MOLT-4 leukemia, 93.9%.
